Here are results for 53 compounds from ChEMBL document CHEMBL4513216, “Probing the Open Global Health Chemical Diversity Library for Multistage-Active Starting Points for Next-Generation Antimalarials” (ACS Infect Dis, 2020).

Out of some 69,000 compounds screened, about 8,600 (12%) showed an effect of 50% or more. The full list was thinned out, with strong results kept by preference.

The assay relates to Plasmodium berghei. The assay is described as follows: Screen against P. berghei liver stage (PbLuc), transformed with Luciferase, at 10uM. In kind it is functional, HepG2. As to conditions: tested at 10 uM.
As for `O=C1CCC(C(=O)N2CCOC(Cc3cccc4ccccc34)C2)=NN1` (stereo not drawn), the INHIBITION is given as 53.7%.
`CCCn1nc2c(cc1=O)CN(CC(=O)Nc1nnc(C)s1)CC2`: the INHIBITION is on record as 26.3%.
Consider `O=C1c2cc(Br)cc(Br)c2OCC1(CN1CCCC1)CN1CCCC1`, for which the INHIBITION turned out to be 59%.
With `Cc1nc(CN)cc(N2CCC(O)(c3ccc(Cl)cc3)CC2)n1`, the INHIBITION worked out at 3.82%.
To `Cc1ccc(CN(CCN(C)C)Cc2c(C)nc3sccn23)o1` belongs 27.675%; to `O=C(O)C1CC2(CCN(c3nccc4ccccc34)CC2)CN1` (stereo not drawn), 93.1%.
To `COCC(C)(C#N)NC(=O)COc1ccccc1Br` (stereo not drawn) belongs -3.81%; to `COCCCN(C)[C@@H]1c2ccccc2C2(CCNCC2)[C@H]1O`, 11.05%; to `CCC(Nc1ccc(Oc2cccc(C#N)c2)cc1)C(N)=O` (stereo not drawn), 39.7%.
In the case of `CCCN(C(=O)c1cnc(C)cn1)c1nc2c(s1)CCc1c-2cnn1C`, the INHIBITION worked out at 44.8%.
On to `O=C(c1ccccc1)N1CCOC2CNCC[C@H]21` (stereo partly drawn), for which the INHIBITION stood at 28.5%.
The same measure for `O=C(CCc1cccs1)Nc1ccnn1C1CCS(=O)(=O)C1` (stereo not drawn): 22.6%; for `Cc1ncsc1C(=O)N1CCN(Cc2cscn2)CC1`: 16%.
To `Cc1nn(-c2ncccn2)c2c1C(c1cnn(C)c1)SCC(=O)N2` (stereo not drawn) belongs 61%; to `Fc1ccc(NC2CCCN(Cc3ccncc3)C2)cc1` (stereo not drawn), -10.6%.
The same measure for `CC(C)=CCN1CCN(C(=O)C2CC2)CC1`: 21.5%.
On to `Cc1nccn1CCC1CCCCN1Cc1cnc(N(C)C)nc1` (stereo not drawn), for which the INHIBITION was 33.3%.
Regarding `Cc1ncc(CN2CCN(c3ccc4nncn4n3)C(C)C2)s1` (stereo not drawn), the INHIBITION came to 8.64%.
To `CC(CCc1ccccc1F)C(=O)NS(=O)(=O)CC1CC1` (stereo not drawn) belongs 10.6%; to `O=C(c1cccnc1N1CCCCC1)N1CCCC(n2ccnc2)C1` (stereo not drawn), 22.55%.
The same measure for `CC(=O)Nc1nc(C(=O)N2CCCC(n3ccnc3)C2)cs1` (stereo not drawn): 31.9%.
For `CO[C@@H]1CO[C@@]2(CCCN(Cc3nc(C)cs3)C2)C1`, the INHIBITION stood at 65.7%.
The same measure for `O=C(C1CCCc2[nH]ncc21)N1CCCCCC1` (stereo not drawn): 46.6%; for `O=C(O)[C@H]1C[C@@H](C(=O)NCc2ccncc2)CN(Cc2ccccc2)C1`: 17.2%; for `CCN(CC(=O)Nc1cc(Cl)ccc1C)C(=O)c1cnccn1`: -25.9%.
On to `CN(CCCc1cnn(C)c1)C(=O)C1CCN(C(=O)C2CCC2)CC1`, for which the INHIBITION is 38.7%.
To `CCN(CC)C(=O)[C@@H]1C[C@H](n2cc(-c3ccccn3)nn2)CN1` belongs 34%.
Turning to `NC(=O)C1CN(C(=O)Nc2ccccc2Oc2ccccc2Cl)CCO1` (stereo not drawn), the INHIBITION stood at -67.7%.
To `COc1cccc(C(=O)N2CCOC3(CCCN(C(C)=O)C3)C2)c1` (stereo not drawn) belongs 33.4%; to `O=C(Nc1cnccn1)[C@H]1COC[C@H]2CN(c3ncc(F)cn3)C[C@H]21`, 67.4%.
Consider `Cc1ccc(NC(=O)N(C)Cc2cnn(C)c2)c(C)c1`, for which the INHIBITION was -29.1%.
On to `COC(=O)c1cccc2nc([C@H]3CCN(Cc4ccccc4F)C3)oc12`, for which the INHIBITION was determined as -61.5%.
As for `Cc1noc(C)c1CN(C)Cc1csc(-c2ccccc2F)n1`, the INHIBITION is 62.8%.
For `CNS(=O)(=O)c1cccc(CNC(=O)c2cc(C)no2)c1`, the INHIBITION is on record as -4.16%.
For the compound `CC1Cc2ccccc2N1C(=O)Cn1nc(-c2cccs2)cc(N)c1=O` (stereo not drawn), the INHIBITION is recorded as 18.3%.
To `COc1ccccc1[C@@H]1CN(Cc2csc(C(C)=O)c2)C[C@H]1C(=O)O` belongs -82.7%; to `Cc1ccc(S(=O)(=O)N2CSCC2C(=O)NCC(F)(F)F)cc1C` (stereo not drawn), -27.9%; to `Cc1cccc(C(=O)NCCCN2CCc3ccccc3C2)c1C`, 21.5%.
In the case of `O=C(Nc1cnn(COc2ccc(F)cc2Cl)c1)C1CC1`, the INHIBITION came to 71.3%.
The same measure for `CCC1=N[C@@]2(CC[C@@H]3CN(Cc4ccccc4F)C[C@@H]32)C(=O)N1`: 10.5%.
For `Cc1ccsc1C(=O)N1CC[C@H]2CO[C@H](CN(C)C)[C@H]2C1`, the INHIBITION stood at -47.5%.
The same measure for `CSCC(CCO)NC(=O)Nc1ccc(Br)cc1` (stereo not drawn): 53.8%.
`COc1ccc(-c2cc(C3CCN(C(C)=O)CC3)ccn2)cc1`: the INHIBITION stood at -24.1%.
To `CC(C)C(Nc1nc(C(F)(F)F)nc2ccccc12)C(=O)O` (stereo not drawn) belongs 22.3%; to `CC(C)(C)CC(=O)NCC(=O)Nc1ccn(Cc2ccncc2)n1`, -12.4%; to `CCCNC(=O)COc1cc(C)c2c(C)nn(-c3ccccc3)c2n1`, 31.3%.
Take `O=C(NCCS(=O)(=O)N1CCN(c2ncccn2)CC1)C1CCCC1`: the INHIBITION was -33.5%.
`C=Cn1ncc(CN2C[C@@H]3CCCN3C[C@H]2Cc2ccccc2)c1C`: the INHIBITION was determined as 51.5%.
For the compound `COCCN1CCO[C@@H]2CN(Cc3ccccc3OC)C[C@@H]2C1`, the INHIBITION came out at 2.4%.
With `COc1ccc(C2CC(=O)Oc3cc(C)[nH]c(=O)c32)c(OC)c1` (stereo not drawn), the INHIBITION came out at 45.7%.
The same measure for `COc1ncccc1NC(=O)c1[nH]nc(C(C)C)c1Br`: -41.6%; for `COc1c(C2CCCN2CC(=O)Nc2cccnc2)c(C)nn1C` (stereo not drawn): 19.4%; for `CC(C)NC(=O)[C@@H]1C[C@H](N)CN1C(=O)C1(c2ccc(Cl)cc2)CCC1`: 41.5%.
